Test results published in PubChem BioAssay AID1259374 (The Scripps Research Institute Molecular Screening Center, 2018).
The whole screen tested about 650,000 compounds, of which about 5,900 (0.91%) were called active. The full list was thinned out, with actives kept by preference. Unmarked numbers belong to inactive results. Rule as the data show it: active = inhibition above about 50%; inactive = the rest.

What follows are compounds tested against Microphthalmia-associated transcription factor (Homo sapiens) (UniProt O75030) (assay: MITF inhibitors, primary screen, biochemical, AlphaScreen, human (AID 1259374;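 also: 0% = vehicle wells with protein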)). Conditions: AlphaScreen MITF homodimerization, bead proximity signal; at 2.6 µM; hits give high values.
Sequence of Microphthalmia-associated transcription factor (Homo sapiens) (O75030 whole entry, looked up): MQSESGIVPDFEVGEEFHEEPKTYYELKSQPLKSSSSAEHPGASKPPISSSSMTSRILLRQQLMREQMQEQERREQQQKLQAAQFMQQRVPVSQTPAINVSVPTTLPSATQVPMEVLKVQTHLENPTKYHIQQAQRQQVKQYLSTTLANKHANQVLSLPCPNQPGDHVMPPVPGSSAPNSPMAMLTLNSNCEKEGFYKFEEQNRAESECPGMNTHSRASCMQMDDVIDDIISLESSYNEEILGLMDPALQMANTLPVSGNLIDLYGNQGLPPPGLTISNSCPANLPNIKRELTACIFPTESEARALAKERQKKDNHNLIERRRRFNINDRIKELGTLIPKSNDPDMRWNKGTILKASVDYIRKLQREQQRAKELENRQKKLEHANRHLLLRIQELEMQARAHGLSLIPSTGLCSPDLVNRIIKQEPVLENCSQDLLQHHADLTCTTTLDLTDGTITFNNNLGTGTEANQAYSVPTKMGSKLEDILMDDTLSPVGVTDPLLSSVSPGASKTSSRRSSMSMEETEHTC

| Structure (SMILES) | inhibition |
| --- | --- |
| CNC(=O)c1cc(F)ccc1Nc1cc(Nc2ccc(NC(C)=O)cn2)ncc1C(F)(F)F | 1.21% |
| O=c1cc(CNc2ccc(S(=O)(=O)N3CCCC3)cc2)c2cc3c(cc2o1)CCC3 | 10.1% |
| O=C1C(=O)N(Cc2cccnc2)C(c2ccncc2)/C1=C(\O)c1ccccc1 (stereo unspecified) | 11.9% |
| CN(CCC(=O)Nc1cccc(F)c1)Cc1ccccc1 | -7.29% |
| COc1ccc(CN2CCN(Cc3cc(OC)ccc3OC)CC2)cc1 | 76.4% (active) |
| O=C(N/N=C/c1ccncc1)c1cnn(-c2ccccc2)c1C(F)(F)F | -19.6% |
| CCOC(=O)c1ccc(Nc2ncnc3c2cnn3-c2ccccc2)cc1 | 15.3% |
| CCc1cccc(CC)c1-n1c(CNC(=O)Cc2ccccc2)nnc1SCC(=O)Nc1ccc(OC)cc1 | -9.51% |
| Clc1cccc(CN2CCN(C3CCCC3)CC2)c1 | 67.8% (active) |
| O=C(Nc1sc2c(c1C(=O)Nc1ccccc1)CCCCC2)c1ccncc1 | 17.1% |
| Clc1cccc(CN2CCN(C3CCN(Cc4ccccc4)CC3)CC2)c1 | 23.2% |
| O=C(CC1CCCCC1)NCc1ccc(F)cc1 | -4.27% |
| COc1cccc(Nc2nnc(Cc3ccc(Cl)cc3)c(=O)[nH]2)c1 | 10.6% |
| c1ccc(CN2CCC(N=C3NN=C(c4ccc5c(c4)OCCO5)CS3)CC2)cc1 | -10.7% |
| O=C(C1CCN(Cc2nc3ccccc3[nH]2)CC1)N1CCN(c2ccc(Cl)nn2)CC1 | -4.97% |
| CC(C)(C)NC(=O)N1CCN(c2cc(N3CCCC3)ncn2)CC1 | 5.52% |
| O=C(Nc1ccc(C(=O)N2CCCCC2)cc1)c1cccc(I)c1 | -4.21% |
| CC[C@@H]1NC(=O)[C@H]2CN(C(=O)NCc3ccccc3)CCN2C1=O | 75.7% (active) |
| O=C1NC(=S)N(c2ccccc2)C(=O)/C1=C/c1ccc(I)o1 | 59.5% (active) |
| O=c1oc(-c2cccc3ncccc23)nn1Cc1cccnc1 | -6.6% |
| C=CCC1(CC=C)CCCN1C(=O)CC1C(=O)NCCN1Cc1ccccc1C (stereo unspecified) | 5.18% |

| Structure (SMILES) | inhibition |
| --- | --- |
| COc1cc(CN2CCN(Cc3ccco3)CC2)c([N+](=O)[O-])cc1OC | 84.4% (active) |
| O=C1NC(c2cccs2)C(C(=O)c2cccnc2)C(O)(C(F)(F)F)N1 (stereo unspecified) | -3.66% |
| CC1C2Oc3ccccc3C1Oc1ccccc12 (stereo unspecified) | 4.85% |
| O=C(c1ccccc1)c1cccc(NC(=O)C2CCCCC2)c1 | -1.02% |
| CN(C)CCN(C)Cc1c(F)cccc1Cl | 49.6% |
| N#Cc1ccc(/C=N/NC(=O)c2cc([N+](=O)[O-])cc([N+](=O)[O-])c2)cc1 | 66.5% (active) |
| O=C(NCc1ccco1)c1ccc2c(c1)C(=O)N(Cc1cccnc1)C2=O | -3.01% |
| Cc1cc(-c2cnc(N3CCCCC3)nc2C2CCNCC2)on1 | -11% |
| CCCCC(=O)NC(c1ccco1)c1ccc2cccnc2c1O (stereo unspecified) | 33% |
| COc1ccc(C(=O)Oc2ccc3c(c2)C(C)=CC(C)(C)N3C(=O)c2ccc(OC)cc2)cc1 | 8.97% |
| c1ccc(CCNc2nccc(Nc3ccncn3)n2)cc1 | -8.19% |
| COc1cc(/C=C2/NC(=O)N(c3ccccc3)C2=O)cc(OC)c1O | -14.5% |
| O=C1C(=O)N(Cc2cccnc2)C(c2cccnc2)/C1=C(/O)c1ccccc1 (stereo unspecified) | 5.16% |
| CCOc1ccc(C(=O)Nc2cccc(-c3nc4cc(C)cc(C)c4o3)c2)cc1[N+](=O)[O-] | 8.35% |
| N#CC1=C(SCC(=O)Nc2cccc(F)c2)NC(=O)CC1c1ccccc1F (stereo unspecified) | 3.64% |
| COc1ccc2c(c1)OC(C)CN(C(=O)C1CCCCCN1C)C2 (stereo unspecified) | 1.95% |
| c1ccc(-c2ccccc2OCCNCCN2CCOCC2)cc1 | 58.3% (active) |
| Cc1noc(C)c1-c1cccc(C(=O)NCCCN2CCCC2=O)c1 | 12.4% |
| N#C/C(=C/c1ccc(S(=O)(=O)c2ccc(Cl)cc2)cc1)c1nc2ccccc2[nH]1 | -16.9% |
| CCS(=O)(=O)N1CCC(N2CCN(c3ccccc3)CC2)CC1 | 11.4% |
| CCCCc1ccc(Nc2nc3ccccc3nc2NS(=O)(=O)c2ccc(Cl)cc2)cc1 | 1.24% |

| Structure (SMILES) | inhibition |
| --- | --- |
| COc1ccc(COCC(O)CNCC(C)(C)CN(C)C)cc1OC (stereo unspecified) | 69.4% (active) |
| COc1ccc(NC2c3cccc4cccc(c34)C2NS(=O)(=O)c2ccccc2)cc1 (stereo unspecified) | 23.3% |
| CCOc1ccc(-c2cc(N)n(S(=O)(=O)c3ccc(C)cc3)n2)cc1 | -6.9% |
| O=c1c2c(nc(SCc3ccccc3)n1-c1ccccc1)-c1ccccc1CC21CCCC1 | 7.99% |
| CCCC(=O)NC(c1ccccc1OC)c1cc([N+](=O)[O-])c2cccnc2c1O (stereo unspecified) | 56.2% (active) |
| NC(=O)CC[C@H](NC(=O)c1ccc(F)cc1)C(=O)OCC(=O)c1ccccc1 | 1.49% |
| Fc1cccc(Cl)c1CSc1nnc2ncccn12 | -8.92% |
| Cc1ccc(S(=O)(=O)NC(=NC(CC(=O)O)C(=O)O)c2ccccc2)cc1 (stereo unspecified) | -0.64% |
| COc1ccc(Cc2nnc(N/N=C/c3ccccc3O)[nH]c2=O)cc1OC | 112% (active) |
| C=CCNC(=O)c1sc(=S)n(CC)c1N | 60.2% (active) |
| COc1ccc(C(=O)N/C(=C\c2cccc([N+](=O)[O-])c2)C(=O)NC(CC(C)C)C(=O)O)cc1 (stereo unspecified) | -8.1% |
| CCCCCCOC(=O)c1ccc(-c2ccc(-c3ccc(C(=O)OCCCCCC)cc3)cc2)cc1 | 14.5% |
| CCN(CCCNC(=O)CCCn1c(=S)[nH]c2cc3c(cc2c1=O)OCO3)c1cccc(C)c1 | 2.49% |
| Cc1c2c(c(O)c3c(O)cccc13)C(=O)OC2[C@@H]1C(N(C)C)C(O)=C(C(N)=O)C(=O)[C@H]1O (stereo partly specified) | 108% (active) |
| COC(=O)c1sc2nc(C)[nH]c(=O)c2c1C | -2% |
| Cc1c(C(C)NC(=O)c2csc(C(C)C)n2)cnn1-c1ccccn1 (stereo unspecified) | 1.61% |
| CCN1CCN(S(=O)(=O)c2ccc(Br)c(OC)c2)CC1 | -5.44% |
| CCOc1ccc(CN2CCCC(C(=O)N(C)Cc3ccccc3)C2)cc1 (stereo unspecified) | 45.6% |
| COc1ccc(C2=N/C(=C\c3ccco3)C(=O)O2)cc1OC | 14.6% |
